An excerpt weighted towards active compounds, which were near 2.5% of everything screened.
Cruzain noTriton – inhibitors of Trypanosoma cruzi cruzain without detergent. P25779. purified cruzain, Z-FR-AMC fluorescence, no detergent. Potency, µM, for the others: max response, negative = inhibition, usual class: inhibitors. 200,000 tested, 2.3% active;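 also: plate controls were enzyme without inhibitor for no effect and buffer without enzyme for full effect; nearly all actives have a fitted effect of over 40% in size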
Target sequence (P25779 123-467 limits assumed): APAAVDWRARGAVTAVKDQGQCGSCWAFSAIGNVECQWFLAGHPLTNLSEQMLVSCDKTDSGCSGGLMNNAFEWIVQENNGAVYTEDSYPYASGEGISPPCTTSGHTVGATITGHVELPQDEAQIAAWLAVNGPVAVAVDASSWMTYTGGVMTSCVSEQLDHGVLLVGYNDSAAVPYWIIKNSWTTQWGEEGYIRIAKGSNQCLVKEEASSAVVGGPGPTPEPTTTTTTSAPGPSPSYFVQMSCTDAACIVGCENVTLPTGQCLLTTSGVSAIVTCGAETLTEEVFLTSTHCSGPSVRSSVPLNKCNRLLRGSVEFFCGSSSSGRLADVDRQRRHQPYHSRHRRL
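Detergent-free condition (0.00005% Triton X-100) in acetate buffer pH 5.5 with DTT. 1.5 nM enzyme and compound were pre-mixed 15 min, then 2 uM Z-FR-AMC substrate added; reaction progress from fluorescence change between first and third reads (60 s).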
Cruzain Triton – blocks cruzain activity in presence of Triton detergent; purified cruzain, Z-FR-AMC fluorescence, 0.01% Triton; AID 1478; 200,000 tested, 0.43% active; Potency, µM, without a hit: max response, negative = inhibition, actives largely listed as inhibitors;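 also: plate controls were neutral wells for no effect and buffer without enzyme for full effect; nearly all actives have a fitted effect of over 40% in size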
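Compounds were screened in titration against cruzain (1.5 nM) with 0.01% Triton X-100 to counter colloidal aggregation. Activity was the AMC fluorescence increase over 60 s after adding 2 uM Z-FR-AMC at pH 5.5.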
An asterisk follows results filed as active. Calls follow the shape of the dose curve; as a rule, active = well fitted curve in the direction sought with a large enough effect; inconclusive = small, poorly fitted or top-dose-only effect, or another doubt; inactive = no such curve, though single readings can be large; an effect the other way counts as inactive or inconclusive. Potency is read from the fitted curve at half-maximal effect.

What do the screens show for `O=C1O/C(=C/c2ccccc2)N=C1c1ccccc1`?
Cruzain noTriton: 15.8µM*; Cruzain Triton: 12.6µM*

Results for CC(=O)C1=C(C)NC(SCC(=O)c2ccc(C)cc2)=C(C#N)C1c1ccco1 (centres undefined) ?
Cruzain noTriton: -29.1%; Cruzain Triton: -15.2%

What do the screens show for `O=C(Nc1ccc(F)c(F)c1)c1cc(S(=O)(=O)N2CCN(c3ccccn3)CC2)ccc1F`?
Cruzain noTriton: 3.2%; Cruzain Triton: -4.3%

Results for CCOC(=O)C1=C(N)n2c(s/c(=C\c3ccco3)c2=O)=C(C(=O)OCC)C1c1ccco1 (centres undefined) ?
Cruzain noTriton: 7.94µM*; Cruzain Triton: -5.5%

How did N=c1oc2cc(O)ccc2cc1C(=O)Nc1nc2ccccc2s1 do in these assays?
Cruzain noTriton: 20µM*; Cruzain Triton: 12.6µM*

How did CC1(C)CC[C@]2(C(=O)O)CC[C@]3(C)C(=CCC4[C@@]5(C)CC[C@H](O)C(C)(C)C5[C@H](O)C[C@]43C)C2C1 (some centres undefined) do in these assays?
Cruzain noTriton: inconclusive; Cruzain Triton: 0.8%

What do the screens show for `N#Cc1c(NC(=O)CCN2C(=O)c3ccccc3C2=O)oc(-c2ccccc2)c1-c1ccccc1`?
Cruzain noTriton: inconclusive; Cruzain Triton: -2.7%

How did Cc1ccc(NC(=O)CCn2c(=O)oc3ccccc32)cc1 do in these assays?
Cruzain noTriton: -3.5%; Cruzain Triton: 1.2%

What do the screens show for `COc1ccc2c(c1)-c1nc(NC(=O)c3ccc(OC)c(Br)c3)sc1CC2`?
Cruzain noTriton: 10µM*; Cruzain Triton: -8.2%

How did O=C(c1ccccc1)c1nn(-c2ccc(Cl)cc2)cc1C(=O)c1cc2ccccc2oc1=O do in these assays?
Cruzain noTriton: 25.1µM*; Cruzain Triton: -4.6%

How did CC(C)(C)OC(=O)NCCCCC1=CC2=CC(=O)C(C)(OC(=O)CCc3ccccc3)C(=O)C2=CO1 (centres undefined) do in these assays?
Cruzain noTriton: 2.3%; Cruzain Triton: 0.6%

Results for Cc1ccc(OCC(=O)Nc2ccc(S(=O)(=O)Nc3ncccn3)cc2)c(C(C)(C)C)c1 ?
Cruzain noTriton: inconclusive; Cruzain Triton: -0.4%

How did Cc1ccc(CCNC(=O)c2ccc3c(c2)N(Cc2cccc(C)c2)C(=O)c2ccccc2S3(=O)=O)cc1 do in these assays?
Cruzain noTriton: inconclusive; Cruzain Triton: -0.1%

Results for Cc1cccc(-n2c(O)c(C=Nc3ccc(O)cc3)c3ccccc3c2=O)n1 ?
Cruzain noTriton: inconclusive; Cruzain Triton: -11.2%

What do the screens show for `N=C(N)SCC(=O)O`?
Cruzain noTriton: -1.3%; Cruzain Triton: 3.0%

Results for COc1ccc(-c2cc(C(=O)Nc3sc4c(c3C(N)=O)CCC(C)C4)no2)cc1 (centres undefined) ?
Cruzain noTriton: -4.0%; Cruzain Triton: -2.1%

How did O=C(OCc1cc(Cl)ccc1OC(F)F)c1cc(S(=O)(=O)O)ccc1O do in these assays?
Cruzain noTriton: 5.6%; Cruzain Triton: -3.0%

What do the screens show for `CC(C)(O)C(=O)O`?
Cruzain noTriton: 3.8%; Cruzain Triton: 5.1%

What do the screens show for `CC(=O)c1c(N2CCC(C(N)=O)CC2)nc(=S)n(-c2ccccc2)c1C`?
Cruzain noTriton: 1.9%; Cruzain Triton: 1.0%

Results for COc1ccc(/C=N/Nc2ccc(C(F)(F)F)cc2[N+](=O)[O-])cc1 ?
Cruzain noTriton: 1.6%; Cruzain Triton: -3.9%

What do the screens show for `COc1cc2c(cc1NS(=O)(=O)N1CCCC1)oc1ccccc12`?
Cruzain noTriton: 13.8%; Cruzain Triton: -8.0%

What do the screens show for `Nc1nnnn1/N=C/c1ccccc1OCc1ccc(Cl)cc1`?
Cruzain noTriton: -28.3%; Cruzain Triton: -4.6%

What do the screens show for `O=C(CSc1nnc2c3ccccc3c3ccccc3c2n1)Nc1ccccc1`?
Cruzain noTriton: 3.98µM*; Cruzain Triton: -4.0%

What do the screens show for `Cc1cc(C)c(-c2csc(NC(=O)c3cc([N+](=O)[O-])ccc3N3CCOCC3)n2)c(C)c1`?
Cruzain noTriton: -14.4%; Cruzain Triton: -3.6%

Results for O=C(NC(=S)Nc1ccccc1O)c1ccc(-c2ccc(Cl)cc2)o1 ?
Cruzain noTriton: 15.8µM*; Cruzain Triton: 5.3%

Results for CCOC(=O)c1c(-c2ccccc2)oc2ccc(NS(=O)(=O)c3ccc(C)cc3)cc12 ?
Cruzain noTriton: inconclusive; Cruzain Triton: 0.4%

Results for COc1cc(/C=C(\C#N)c2nc3ccccc3[nH]2)ccc1OC(=O)c1ccco1 ?
Cruzain noTriton: -9.4%; Cruzain Triton: -3.6%

What do the screens show for `O=C(NCc1ccco1)C1CCN(C(=O)N2CCOc3ccccc32)CC1`?
Cruzain noTriton: -2.0%; Cruzain Triton: -0.8%

Results for CCNc1c(NC(=O)c2cc(OCC)c(OCC)c(OCC)c2)c(=O)oc2ccccc12 ?
Cruzain noTriton: 6.3%; Cruzain Triton: -1.2%

How did COc1cc(-c2nnc3sc(-c4cccs4)nn23)cc(OC)c1OC do in these assays?
Cruzain noTriton: 9.8%; Cruzain Triton: -1.0%

How did COC(=O)[C@@]1(Cc2ccc(OC)cc2)[C@H]2c3cc(C(=O)N(C)C)n(Cc4ccc(C(F)(F)F)nc4)c3C[C@H]2CN1C(=O)c1ccccc1 do in these assays?
Cruzain noTriton: inconclusive; Cruzain Triton: -4.9%

What do the screens show for `COc1ccc(C)cc1NC(=O)CN1CCN(S(=O)(=O)c2ccc(Cl)cc2)CC1`?
Cruzain noTriton: 24.7%; Cruzain Triton: -1.6%

How did Cc1[nH]nc(SCC(=O)N2CCC(C)CC2)c1[N+](=O)[O-] do in these assays?
Cruzain noTriton: -20.0%; Cruzain Triton: -1.4%

What do the screens show for `COc1ccc(S(=O)(=O)N2CCCC2C(=O)Nc2ccc(C(C)=O)cc2)cc1` (centres undefined)?
Cruzain noTriton: 1.9%; Cruzain Triton: 2.7%

Results for CC1Cc2ccccc2N1Cc1nc2scc(-c3cccs3)c2c(=O)[nH]1 (centres undefined) ?
Cruzain noTriton: 15.8µM*; Cruzain Triton: -4.4%

How did Cc1nc2cc(NC(=O)N3CCN(c4ccccn4)CC3)ccc2o1 do in these assays?
Cruzain noTriton: 2.8%; Cruzain Triton: 7.8%

How did COc1ccc(Nc2nc(Cl)nc(NCCO)n2)cc1 do in these assays?
Cruzain noTriton: 11.5%; Cruzain Triton: 0.6%

What do the screens show for `O=C(Nc1ccc(NC(=O)c2cccs2)cc1)c1ccc(Br)o1`?
Cruzain noTriton: 25.1µM*; Cruzain Triton: 5.4%

Results for C=CCN(CC=C)S(=O)(=O)c1ccc(NC(=S)NC(=O)/C=C/c2cccc3ccccc23)cc1 ?
Cruzain noTriton: 3.98µM*; Cruzain Triton: 3.1%

How did O=C(Nc1nc(-c2ccccc2)cs1)C1CCCN(S(=O)(=O)c2ccccc2)C1 (centres undefined) do in these assays?
Cruzain noTriton: 20µM*; Cruzain Triton: 4.7%

Results for COc1ccc(C2C(=O)N(C3CCC(C)CC3)CC(=O)N2CCc2ccccc2)cc1OC (centres undefined) ?
Cruzain noTriton: 15.8%; Cruzain Triton: 0.5%

What do the screens show for `NC(N)=NCCC[C@H](NC(=O)CC1(CC(=O)N2CCN(C3c4ccccc4NC(=O)c4ccccc43)CC2)CCCC1)C(=O)NCCn1c(=O)n(-c2ccccc2)n(-c2ccccc2)c1=O` (some centres undefined)?
Cruzain noTriton: 4.1%; Cruzain Triton: -3.2%

How did COc1cccc(-c2csc(N3CCN(C(=S)Nc4ccc(Cl)cc4)CC3)n2)c1 do in these assays?
Cruzain noTriton: 25.1µM*; Cruzain Triton: 6.9%

What do the screens show for `CC(C)NCc1c(O)c(Br)cc2oc3c(c12)CCCC3`?
Cruzain noTriton: 12.6µM*; Cruzain Triton: 0.5%

What do the screens show for `CCSc1nnc(NC(=O)C2Cc3ccccc3CN2S(=O)(=O)CC)s1` (centres undefined)?
Cruzain noTriton: -6.1%; Cruzain Triton: -8.9%

Compound activity as filed in PubChem.
